In the library only some 3.5% were active in any assay of this set; here they are far more common.
TEAD-YAP inh = TEAD-YAP interaction inhibition; AID 1259422; HEK-TIYL cells, TEAD-Gal4/YAP UAS-luciferase luminescence; hit rate 1.4% among 640,000; inhibition, % at 9.12 µM; in the data active = inhibition above about 32%;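 note: 0% = median of test compound wells and 100% = reference inhibitor wells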
FBW7 activator = human FBW7 E3 ligase activation, primary screen. AlphaScreen FBW7–phospho-cyclin E peptide binding, activator screen. normalized activity (activation), % at 26.1 µM. hit rate 0.13% among 650,000; in the data active = normalized activity above about 1.9%;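 note: purified mutant Fbw7 with reduced substrate affinity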
MITF inh = inhibitors of human MITF. AlphaScreen MITF homodimerization, bead proximity signal. inhibition, % at 2.6 µM. hit rate 0.91% among 650,000. O75030; in the data active = inhibition above about 50%;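 note: 0% = vehicle wells with protein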
GPR151 activ = activators of human GPR151 | AID 1508602 | Q8TDV0 | PathHunter beta-arrestin GPR151 cells, luminescence | activation, % at 11.2 µM | hit rate 1% among 650,000; in the data active = activation above about 4.9%;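 note: 0% = median of compound wells and 100% = cells with positive control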
Target sequence (Q8TDV0 whole entry, looked up): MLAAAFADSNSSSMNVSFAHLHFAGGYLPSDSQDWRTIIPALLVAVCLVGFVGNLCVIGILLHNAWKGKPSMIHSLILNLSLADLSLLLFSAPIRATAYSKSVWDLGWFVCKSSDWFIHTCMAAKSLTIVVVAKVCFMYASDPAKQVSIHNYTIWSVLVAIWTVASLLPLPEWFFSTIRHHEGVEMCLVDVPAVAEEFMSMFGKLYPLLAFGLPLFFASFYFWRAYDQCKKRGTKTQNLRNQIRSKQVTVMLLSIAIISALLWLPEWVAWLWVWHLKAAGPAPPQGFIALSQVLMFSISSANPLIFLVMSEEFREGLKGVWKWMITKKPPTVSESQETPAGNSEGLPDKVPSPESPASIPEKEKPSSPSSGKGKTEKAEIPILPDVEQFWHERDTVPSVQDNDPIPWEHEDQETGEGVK
Numbers without * were called inactive; . = no result given.

SMILES | TEAD-YAP inh | FBW7 activator | MITF inh | GPR151 activ
NC(=O)c1ccccc1Nc1cc(NC(=O)Cc2ccc(F)cc2)ncc1C(F)(F)F | 95* | 0 | 18 | 2
CN1/C(=C/C=C/c2cc(-c3ccc(Cl)cc3)cc(-c3ccc(Cl)cc3)[n+]2C)C(C)(C)c2ccccc21 | 94* | -1 | 59* | 3
COc1ccc(C(=O)N/N=C\c2ccc(Br)cc2)cc1OC | 40* | 0 | -1 | -1
Cc1ccc(S(=O)(=O)N2CCN(CC3CC=CCC3)CC2)cc1 (stereo not given) | 1 | 0 | 34 | 0
CC(=O)NC(c1ccc2c(c1)OCO2)c1cc([N+](=O)[O-])c2cccnc2c1O (stereo not given) | -3 | -1 | 68* | 0
c1csc(CNc2ncnc3nc[nH]c23)c1 | 5 | 0 | 0 | 2
COc1cc(Nc2nc(Nc3ccc(-n4ccnc4)cc3)nc3c2ncn3C(C)C)cc(OC)c1OC | 40* | 0 | -1 | -2
CN1/C(=C\C(=O)COC(=O)CCC(=O)c2cccs2)C(C)(C)c2ccccc21 | 4 | 0 | -11 | 0
CCc1ccc(N(CC(=O)NC(C)CC)S(C)(=O)=O)cc1 (stereo not given) | 11 | 1.9* | 18 | -1
O=C(N/N=C/c1ccc(O)cc1O)c1ccc(-c2ccccc2)cc1 | 45* | 0 | 6 | 0
COc1cc(C)c(CN2CCN(CC(C)(C)C)C(CCO)C2)cc1C (stereo not given) | -4 | 0 | 1 | 0
CNC(=O)c1ccccc1Nc1cc(NC(=O)C2CCc3ccccc32)ncc1C(F)(F)F (stereo not given) | 79* | 0 | 16 | -2
CC(C)CCn1c(=O)c2cccnc2n(CC(=O)NCCc2ccccc2)c1=O | 8 | 1 | 4 | -2
Cc1cccc(NC(=O)c2ccc(CN3CCc4ccccc4C3)cc2)c1 | 36* | 0 | -3 | 0
Cc1ccc(C)c(N2C(=O)CN(S(C)(=O)=O)CC2(C)C(=O)NC2CCCCCC2)c1 (stereo not given) | 3 | 0 | 12 | 0
COc1ccc(N2CCN(C(=O)CN(c3ccccc3C)S(C)(=O)=O)CC2)cc1 | 1 | 0 | 72* | -1
Cc1ccc(OCCN2CCOCC2)c([N+](=O)[O-])c1 | 0 | 0 | 46 | 1
COCCN(Cc1cccnc1)C(Cc1ccccc1)C1CCN(Cc2cnn(C)c2)CC1 (stereo not given) | 6 | 7.6* | -5 | 2
CCOc1ccccc1-c1cc(C(=O)N/N=C/c2cccc(OCC)c2O)[nH]n1 | 69* | 0 | 18 | -2
Cc1ncn(-c2ccc(Nc3nccc(Nc4cccc(N)c4)n3)cc2)n1 | 35* | 0 | -1 | -1
O=C(NC1CC1)c1ccc2cncc(-c3cc4ccccc4o3)c2n1 | 50* | 0 | 2 | -1
O=C(CSCC(=O)Nc1ccccc1C(F)(F)F)Nc1ccc2ccccc2c1 | -10 | 2 | 16 | -1
Cc1ccc(Oc2nc3ccccn3c(=O)c2/C=C(\C#N)C(=O)NCc2ccccc2)cc1 | 7 | 0 | 9 | -3
O=C1c2ccccc2-c2onc3c(N4CCCCC4)cc(N4CCOCC4)c1c23 | 8 | -1 | 62* | 0
CCc1ccc(CN(C)c2nc3nonc3nc2NCCOC)nc1 | 5 | 0 | 3 | 3
SMILES | TEAD-YAP inh | FBW7 activator | MITF inh | GPR151 activ
COc1ccccc1-n1c(CNC(=O)COc2ccccc2)nnc1SCC(=O)N1N=C(c2cccs2)CC1c1ccc(C)cc1 (stereo not given) | 41* | 0 | 0 | 0
N#Cc1ccccc1Nc1cc(NC(=O)Cc2ccc([N+](=O)[O-])cc2)ncc1C(F)(F)F | 40* | 0 | 15 | -2
COc1ccc2[nH]cc(/C=C/c3onc(C)c3[N+](=O)[O-])c2c1 | -27 | 0 | -2 | -1
Cn1cccc1/C=C1/C(=O)NC(=O)N(c2ccc3ccccc3c2)C1=O | -18 | 0 | -7 | -1
COc1ccc(NC(=O)Cn2cc(C(=O)c3ccccc3)c(=O)c3ccccc32)c(OC)c1 | 4 | 0 | 5 | 0
O=c1n(Cc2ccccc2Cl)c2cc(N3CCOCC3)c([N+](=O)[O-])cc2n1Cc1ccccc1Cl | -1 | 0 | 16 | 0
CCCn1c(N)c(C(=S)NC(=O)c2ccccc2F)c(=O)n(CCC)c1=O | 3 | 0 | -9 | 2
COc1cccc(-c2nnc3n2N=C(c2ccc(O)c(O)c2)CS3)c1 | 58* | 0 | 6 | 0
COc1ccc(C(=O)Nc2sc3c(c2C(=O)O)CC(C)(C)OC3)cc1OC | 40* | 0 | -18 | 0
O=[N+]([O-])c1cc(NS(=O)(=O)c2cccc3nsnc23)cc(Sc2ccc(F)cc2)c1 | -9 | 0 | 20 | -1
Cc1nn(C(=O)C2CC2)c(C)c1Sc1ccccc1[N+](=O)[O-] | 0 | 0 | -3 | 0
CSc1cc(C)c2c(c1)COC1(CCN(C(=O)CC(C)(C)CC(=O)O)CC1)O2 | -2 | 0 | 15 | -1
COc1cc(CO)ccc1OCc1cccc(C(=O)O)c1 | 74* | 0 | 9 | -10
Cc1ccc(NC(=O)CSc2nnc(-c3ccc([N+](=O)[O-])cc3)n2C)cc1 | 2 | 0 | 1 | 2
O=C(CN1C(=O)C2C3CC(c4ccccc4)C(C3)C2C1=O)Nc1ccc(F)cc1 (stereo not given) | 10 | 0 | 5 | 3
COc1ccc(CC(=O)NCc2ccco2)cc1 | 8 | 0 | 8 | 4
CC(=O)NC(c1ccc(Cl)cc1)c1ccc2cccnc2c1O (stereo not given) | 90* | -2 | 19 | 2
Cc1ccc(-n2nc3c(c2NC(=O)c2cc([N+](=O)[O-])ccc2Cl)CSC3)cc1 | 63* | 0 | 5 | -1
CS(=O)(=O)N1CCN(C(=S)Nc2ccc(S(N)(=O)=O)cc2)CC1 | 1 | 1 | 19 | 0
Cc1nc(CCNCc2c(C(=O)N3CCCC3)nc3sccn23)nc2c1CCCC2 | 6 | 0 | 11 | 1
O=C1C2C3CC(C(Br)C3Br)C2C(=O)N1c1ncccn1 (stereo not given) | -6 | 0 | -5 | 3
O=C(Nc1nc(-c2ccccn2)cs1)c1ccc(Oc2ccccc2)cc1 | 43* | 0 | 0 | -1
Cn1ccnc1Sc1ccc(/C=C(\C(N)=O)c2nc3ccccc3[nH]2)cc1[N+](=O)[O-] | -4 | 0 | 15 | 0
CCC(=O)NCC(c1cccs1)N1CCc2ccccc2C1 (stereo not given) | -37 | 0 | -9 | 0
O=C(NCCN1CCOCC1)c1ccc(N2CCC(NCc3ccsc3)CC2)cc1 | -10 | 0 | 7 | 0
SMILES | TEAD-YAP inh | FBW7 activator | MITF inh | GPR151 activ
COc1cccc2c1C(=O)c1c(O)c3c(c(O)c1C2=O)C[C@@](O)(C(C)=O)C[C@@H]3OC1CC(N)C(O)C(C)O1 (stereo not given in full) | . | 0 | 35 | 1
CC(C)CCCN=Cc1c(O)n(Cc2ccccc2)c(=O)[nH]c1=O | 2 | 0 | 2 | 0
O=C(Nc1cccc(I)c1)c1ccc(Cl)c([N+](=O)[O-])c1 | 33* | 0 | 21 | -3
O=C1OCC2=C1C(c1ccccc1Br)c1cc3c(cc1N2)OCO3 (stereo not given) | 40* | 0 | 7 | 0
CC1CCCN(C(=O)C2CCN(Cc3ccccn3)CC2)C1 (stereo not given) | 4 | 0 | 18 | 3
Nc1ccc2cc(S(=O)(=O)O)cc(O)c2c1 | -2 | -2 | 77* | -1
N/C(=N\OC(=O)c1ccccc1-c1ccccc1)c1ccncc1 | 7 | 0 | -1 | 0
O=[N+]([O-])c1cc2c(cc1C=Nc1ccc(O)cc1)OCO2 | 7 | 0 | 53* | -2
CC(C)[C@H](NC(=O)[C@@H]1CCC(=O)N1)C(=O)N[C@@H](CC(N)=O)C(=O)N[C@@H](Cc1ccccc1)C(=O)N[C@@H](CO)C(=O)N[C@H](C(=O)NCC(=O)N[C@@H](Cc1c[nH]c2ccccc12)C(N)=O)[C@@H](C)O | . | 0 | -10 | 0
O=C(Nc1cc(Cl)ccc1Cl)c1ccccc1F | -1 | 0 | -3 | -1
CCCn1c(-c2ccc(N)cc2)nc2ccccc21 | 35* | 0 | 2 | -8

Assay outcomes (PubChem)
